Assay results as given in PMC4336329 (PLoS ONE, 2015).
Hit rate of the full screen: of about 310,000 compounds, about 14,000 (4.5%) showed an effect of 50% or more. The effect is printed as a negative number. The sample as a whole holds a higher share of strong results than the screen did.

Target: human ether-à-go-go-related gene (hERG) potassium channel (human, UniProt Q12809)
Assay: primary screen, population patch clamp on CHO cells stably expressing hERG; higher = less effect of the substance
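Also: peak tail current of the secondary pulse compared with the same well before compound.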

human ether-à-go-go-related gene (hERG) potassium channel, sequence (Q12809 whole entry, looked up): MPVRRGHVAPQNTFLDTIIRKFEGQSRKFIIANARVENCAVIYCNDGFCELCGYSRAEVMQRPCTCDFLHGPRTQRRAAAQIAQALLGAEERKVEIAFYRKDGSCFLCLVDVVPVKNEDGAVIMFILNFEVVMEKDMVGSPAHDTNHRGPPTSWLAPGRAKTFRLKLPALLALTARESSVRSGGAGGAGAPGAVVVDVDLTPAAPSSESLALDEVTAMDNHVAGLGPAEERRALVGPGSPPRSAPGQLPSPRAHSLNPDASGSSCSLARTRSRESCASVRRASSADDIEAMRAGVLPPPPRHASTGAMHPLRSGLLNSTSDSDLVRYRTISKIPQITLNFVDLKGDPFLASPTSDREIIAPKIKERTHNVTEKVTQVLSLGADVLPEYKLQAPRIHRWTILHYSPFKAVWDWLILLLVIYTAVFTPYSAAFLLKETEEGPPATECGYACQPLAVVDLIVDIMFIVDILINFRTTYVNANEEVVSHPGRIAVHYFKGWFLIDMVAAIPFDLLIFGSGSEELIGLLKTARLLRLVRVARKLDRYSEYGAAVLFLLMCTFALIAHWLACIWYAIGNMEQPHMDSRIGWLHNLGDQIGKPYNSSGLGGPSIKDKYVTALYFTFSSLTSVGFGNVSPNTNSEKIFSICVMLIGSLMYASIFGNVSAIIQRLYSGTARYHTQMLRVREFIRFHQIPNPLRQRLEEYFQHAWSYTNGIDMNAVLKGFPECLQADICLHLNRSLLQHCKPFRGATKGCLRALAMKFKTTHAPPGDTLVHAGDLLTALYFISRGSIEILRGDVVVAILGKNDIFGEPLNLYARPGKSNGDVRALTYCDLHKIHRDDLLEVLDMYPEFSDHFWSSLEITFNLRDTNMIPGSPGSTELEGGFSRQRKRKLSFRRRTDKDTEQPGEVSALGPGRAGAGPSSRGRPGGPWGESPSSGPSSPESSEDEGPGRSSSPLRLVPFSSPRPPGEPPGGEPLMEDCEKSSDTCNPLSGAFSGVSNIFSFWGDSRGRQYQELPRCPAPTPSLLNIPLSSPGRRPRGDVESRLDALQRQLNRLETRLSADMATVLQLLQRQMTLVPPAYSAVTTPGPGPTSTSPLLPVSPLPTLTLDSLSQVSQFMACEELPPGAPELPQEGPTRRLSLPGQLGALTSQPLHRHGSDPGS

Row | Structure (SMILES) | hERG current change (%, negative = inhibition) at 10uM
1 | CCOCCn1c(SCc2ccc(F)cc2)nc2c1c(=O)[nH]c(=O)n2C | -19.5%
2 | Cc1cc(C)n2cc(CSc3nnnn3C)nc2n1 | 2.06%
3 | Cc1c(NP(=O)(c2ccc(Br)cc2)c2ccc(Br)cc2)c(=O)n(-c2ccccc2)n1C | -65.7%
4 | COc1ccc(S(=O)(=O)N2CCOCC2)cc1NC(=O)CSc1cccc[n+]1[O-] | -3%
5 | COc1ccccc1NC(=O)CN1C(=O)NC2(CCCCCCC2)C1=O | 1.08%
6 | O=C(c1cc(-c2ccc(Cl)cc2)n(-c2ccc(Cl)cc2)n1)N1CCOCC1 | -80.8%
7 | CC1(C)CC(NC(=O)c2ccc3c(c2)OCO3)CC(C)(C)N1 | 4.65%
8 | Cc1noc(C)c1COc1cccc(C(=O)Nc2ccccc2)c1 | -7.11%
9 | O=C(Nc1ccccc1N1CCCC1)c1ccc2ccccc2c1 | 8.73%
10 | COCCn1c(SCC(=O)Nc2cccnc2Cl)nc2ccccc2c1=O | 4.53%
11 | Cc1ccc(C)c(OCC(O)CNC2CCCC2)c1.Cl (stereo not drawn) | 8.8%
12 | COc1ccc2c(c1)CC/C(=C/c1ccncc1)C2=O | -55.2%
13 | COc1ccc(CNC(=O)COC(=O)CC(NC(N)=O)c2ccc(Cl)cc2)cc1OC (stereo not drawn) | 1.27%
14 | COc1cc(CNS(=O)(=O)CCl)cc(OC)c1OC | 12.7%
15 | O=C(Cn1c(=O)cnc2ccccc21)NNC(=O)c1ccccc1Cl | 4.84%
16 | COc1ccccc1CN1CC(C(=O)N(C)CCOc2ccccc2)CCC1=O (stereo not drawn) | -9.29%
17 | Cc1cc(C)c2c(c1)/C(=N/NS(=O)(=O)c1ccccc1)CCC2 | 7.48%
18 | O=C(Nc1ccc(S(=O)(=O)N2CCOCC2)cc1)c1ccc(Br)o1 | -64.8%
19 | O=C(CSc1nnc2scc(-c3ccccc3)n12)NCc1ccc2c(c1)OCO2 | -21.1%

Row | Structure (SMILES) | hERG current change (%, negative = inhibition) at 10uM
20 | CCOc1ccccc1NC(=O)COC(=O)CC(NC(N)=O)c1ccc(Cl)cc1 (stereo not drawn) | -68.4%
21 | O=C(NCc1ccc(Cl)cc1)NCC(F)(F)F | 7%
22 | c1coc(-c2nnc(SCc3cn4ccccc4n3)o2)c1 | -29.7%
23 | COc1ccc(OC)c(S(=O)(=O)Nc2cccc3ccc(O)cc23)c1 | 6%
24 | C/C(=N\NC(N)=S)C1C2C3CC4C5CC(C42)C1C53 (stereo not drawn) | -10%
25 | Nc1c(Cl)cc(C(=O)c2c3ccccc3[n+]([O-])n2CCC[NH3+])cc1Cl.[Cl-] | -20.9%
26 | c1ccc(C[C@H]2CNCCN2CC2(c3ccccc3)CC2)cc1 | -14.9%
27 | N#C/C(=C\c1cccnc1)c1ccc(Br)cc1 | -5.44%
28 | CC1CC(C)CN(CCCNC(=O)CCC(=O)N2CC(C)Oc3ccccc32)C1 (stereo not drawn) | -32.2%
29 | CS(=O)(=O)NC1c2cccc3cccc(c23)C1Sc1nncn1/N=C/c1ccco1 (stereo not drawn) | -21.1%
30 | CCC12CCCN3CCc4c(n(c5ccccc45)C(O)(C(=O)OC)C1)C32 (stereo not drawn) | -28.9%
31 | CCN1CCN(C(C(=O)NC2CCCC2)c2cc3c(cc2[N+](=O)[O-])OCO3)CC1 (stereo not drawn) | -1.51%
32 | CCN(CC)CCNC(=S)Nc1ccc2nc(N3CCCC3)cc(C)c2c1 | -8.93%
33 | NC(=O)C1CCN(C(=O)c2ccc(F)c(S(=O)(=O)N3CCOCC3)c2)CC1 | -0.931%
34 | Clc1ccc(-c2noc(CN3CCCC3)n2)cc1 | -15.1%
35 | CCN(CC)CCN=Cc1c(O)n(CCC2=CCCCC2)c(=O)[nH]c1=O | -65.6%
36 | O=C(C1=C[C@H](c2ccc3c(c2)OCO3)C[C@H](OCCCCO)O1)N1CCN(Cc2ccc3c(c2)OCO3)CC1 | -69.1%
37 | O=C(CSc1nnc(-c2cccs2)n1Cc1ccco1)Nc1ccc2c(c1)OCO2 | -14.6%
38 | Nc1c(C(=O)NCCN2CCOCC2)c2nc3ccccc3nc2n1Cc1ccccc1 | 1.38%

Row | Structure (SMILES) | hERG current change (%, negative = inhibition) at 10uM
39 | NCCSc1c(-c2ccc(Cl)cc2)[nH]c2ccccc12 | -84.3%
40 | CCOC(=O)N1CCN(S(=O)(=O)c2ccc(C(=O)N(CCN(CC)CC)c3nc4ccc(C)cc4s3)cc2)CC1.Cl | -23.8%
41 | COc1ccc(O)c(CN2CCC(n3nccc3NC(=O)C3CCCC3)CC2)c1 | -50.8%
42 | COc1ccc(F)c(CN2CCC(n3nccc3NC(=O)C3CCOC3)CC2)c1 (stereo not drawn) | 5.47%
43 | CCN(CC)C1CCN(C(=O)c2ccc(OC3CCN(CCc4ccccc4)CC3)cc2)C1 (stereo not drawn) | 2.06%
44 | COCCN1Cc2cccc(C(=O)N3CCN(c4cc(C)ccc4C)CC3)c2C1=O | -16.5%
45 | Cc1ccc(NS(=O)(=O)c2c(C)nc3sccn3c2=O)c(C)c1 | -15.2%
46 | CC(C)CCN1CCN(Cc2cccc3cccnc23)CC1CCO (stereo not drawn) | -26.2%
47 | O=C(c1ccc(Cn2cc(Br)cn2)cc1)N1CCN(c2ccccc2)CC1 | -57.4%
48 | NC(=O)CN1CCN(CCN2C(=O)c3cccc4cccc(c34)C2=O)CC1 | -5.61%
49 | O=C(NCCC1=CCCCC1)C1CCN(c2nc3ccccc3o2)CC1 | -13.9%
50 | CCOC(=O)C1CCN(C(=O)Cn2c(=O)c3cccn3c3cccnc32)CC1 | 3.76%
51 | c1ccc(SCc2cn(C[C@H]3CC[C@@H]([C@@H]4CC[C@H](Cn5cc(CSc6ccccc6)nn5)O4)O3)nn2)cc1 | -62.1%
52 | O=C1NC(=S)N(c2ccc(Cl)cc2)C(=O)/C1=C/N1CCN(C(=O)c2ccco2)CC1 | 7.25%
53 | CN(C)CCN=Cc1c(O)n(Cc2ccccc2)c(=O)c2ccccc12 | -52.2%
54 | Cc1csc(NC(=O)C2CCN(S(=O)(=O)c3ccc4c(c3)oc(=O)n4C)CC2)n1 | -11.5%
55 | CCOC(=O)N1CCN(S(=O)(=O)c2ccc(Br)s2)CC1 | -9.22%
56 | COc1ccc(Cn2c(=O)[nH]c3cc(C(=O)N4CCN(c5ccc(OC)cc5)CC4)ccc3c2=O)cc1 | 10.1%
57 | CCCN(CC(=O)Nc1ccc(F)c(F)c1F)C(=O)c1cc([N+](=O)[O-])ccc1N1CCOCC1 | -67.1%
